Data published in the supplement of paper PMC11732987, “Enantioselective OTUD7B fragment discovery through chemoproteomics screening and high-throughput optimisation” (Communications Chemistry, 2025).

Experiments:
Assay in all cases: log2 ratio of Biotin-Ahx-Ub-VS probe labelling (fragment/DMSO); higher = less target engagement (more negative = stronger competition), active = hit call of the paper (q ≤ 0.05, log2 ratio ≤ -1)
Conditions in all cases: compound concentration: 200 uM; treatment time: 3 h
UniProt O00507 = molecular target: UniProt O00507
Chain of UniProt O00507 (O00507 whole entry, the tested form may be a part): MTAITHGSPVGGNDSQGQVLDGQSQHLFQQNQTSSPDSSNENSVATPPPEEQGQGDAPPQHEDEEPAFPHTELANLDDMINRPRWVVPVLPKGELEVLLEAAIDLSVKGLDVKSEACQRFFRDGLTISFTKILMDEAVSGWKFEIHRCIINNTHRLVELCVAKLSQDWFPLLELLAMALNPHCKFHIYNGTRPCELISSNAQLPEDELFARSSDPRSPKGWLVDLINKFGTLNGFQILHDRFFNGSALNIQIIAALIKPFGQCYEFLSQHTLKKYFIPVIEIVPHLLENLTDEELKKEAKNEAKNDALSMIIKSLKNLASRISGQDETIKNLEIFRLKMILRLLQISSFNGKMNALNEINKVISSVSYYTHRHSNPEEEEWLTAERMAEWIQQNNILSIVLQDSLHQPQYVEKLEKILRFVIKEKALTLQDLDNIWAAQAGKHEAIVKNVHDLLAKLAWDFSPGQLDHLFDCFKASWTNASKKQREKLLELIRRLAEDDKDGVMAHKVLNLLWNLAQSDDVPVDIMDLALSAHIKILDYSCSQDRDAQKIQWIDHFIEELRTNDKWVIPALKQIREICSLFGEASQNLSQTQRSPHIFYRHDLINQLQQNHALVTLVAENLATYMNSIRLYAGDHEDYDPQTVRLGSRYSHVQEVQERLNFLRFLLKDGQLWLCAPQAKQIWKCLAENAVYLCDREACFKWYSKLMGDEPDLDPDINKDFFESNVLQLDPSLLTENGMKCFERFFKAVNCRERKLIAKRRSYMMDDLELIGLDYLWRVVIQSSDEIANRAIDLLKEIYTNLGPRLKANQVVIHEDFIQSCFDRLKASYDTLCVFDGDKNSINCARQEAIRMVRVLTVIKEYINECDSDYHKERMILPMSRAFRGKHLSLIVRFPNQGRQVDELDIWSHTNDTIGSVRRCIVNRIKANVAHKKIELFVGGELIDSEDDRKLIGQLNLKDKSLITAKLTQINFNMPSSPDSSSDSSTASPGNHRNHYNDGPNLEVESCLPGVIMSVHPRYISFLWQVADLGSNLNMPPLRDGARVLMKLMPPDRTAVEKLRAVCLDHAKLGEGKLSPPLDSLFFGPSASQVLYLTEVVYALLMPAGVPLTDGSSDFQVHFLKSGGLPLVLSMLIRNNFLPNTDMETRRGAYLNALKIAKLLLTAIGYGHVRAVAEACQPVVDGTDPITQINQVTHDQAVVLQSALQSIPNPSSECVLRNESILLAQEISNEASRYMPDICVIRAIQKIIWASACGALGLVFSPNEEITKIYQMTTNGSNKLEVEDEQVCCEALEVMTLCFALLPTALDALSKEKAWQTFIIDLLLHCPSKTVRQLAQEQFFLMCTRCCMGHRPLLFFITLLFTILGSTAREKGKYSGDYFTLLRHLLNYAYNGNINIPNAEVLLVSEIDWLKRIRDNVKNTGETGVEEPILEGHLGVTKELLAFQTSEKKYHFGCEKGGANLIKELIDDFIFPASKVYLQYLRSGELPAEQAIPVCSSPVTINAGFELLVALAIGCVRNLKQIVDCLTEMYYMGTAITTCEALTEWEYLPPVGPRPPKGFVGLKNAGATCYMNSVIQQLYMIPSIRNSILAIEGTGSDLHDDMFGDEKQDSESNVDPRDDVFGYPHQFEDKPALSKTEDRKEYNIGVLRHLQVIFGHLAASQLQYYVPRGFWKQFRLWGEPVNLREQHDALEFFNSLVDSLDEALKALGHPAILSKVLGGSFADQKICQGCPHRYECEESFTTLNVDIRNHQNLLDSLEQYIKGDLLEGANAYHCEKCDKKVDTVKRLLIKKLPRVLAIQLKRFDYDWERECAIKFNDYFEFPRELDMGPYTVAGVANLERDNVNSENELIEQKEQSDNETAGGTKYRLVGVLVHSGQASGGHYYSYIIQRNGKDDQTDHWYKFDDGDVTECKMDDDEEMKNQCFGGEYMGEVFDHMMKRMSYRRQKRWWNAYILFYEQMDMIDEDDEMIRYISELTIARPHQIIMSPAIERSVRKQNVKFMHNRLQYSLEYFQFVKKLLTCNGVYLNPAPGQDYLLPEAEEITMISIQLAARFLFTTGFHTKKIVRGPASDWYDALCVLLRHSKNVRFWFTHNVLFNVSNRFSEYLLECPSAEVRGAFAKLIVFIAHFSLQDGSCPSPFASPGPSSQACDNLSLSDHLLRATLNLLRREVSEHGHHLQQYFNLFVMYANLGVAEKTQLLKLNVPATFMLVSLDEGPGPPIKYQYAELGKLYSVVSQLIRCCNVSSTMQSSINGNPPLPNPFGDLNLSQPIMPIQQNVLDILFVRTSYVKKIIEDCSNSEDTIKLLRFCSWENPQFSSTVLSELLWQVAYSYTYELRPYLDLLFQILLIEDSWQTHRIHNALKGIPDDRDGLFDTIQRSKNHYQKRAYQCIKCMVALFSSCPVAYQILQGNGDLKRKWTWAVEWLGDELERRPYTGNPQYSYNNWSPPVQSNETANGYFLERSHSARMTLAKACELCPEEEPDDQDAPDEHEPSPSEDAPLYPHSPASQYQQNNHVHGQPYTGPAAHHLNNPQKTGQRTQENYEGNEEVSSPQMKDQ
Outline: (§1)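 Labelled DUBs were enriched with NeutrAvidin, digested with LysC and trypsin, and run by diaPASEF LC-MS/MS. The labelling used Biotin-Ahx-Ub-VS at 0.5 µM final for 1 h on HEK293T lysate (495 µg per sample) previously treated in triplicate with fragment at 200 µM or vehicle for 3 h. Values are average log2 fragment/vehicle ratios by unpaired t-test on global-median-normalised Spectronaut quantities of proteins with ≥2 unique peptides.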

UniProt P51784 = molecular target: UniProt P51784
Chain of UniProt P51784 (P51784 whole entry): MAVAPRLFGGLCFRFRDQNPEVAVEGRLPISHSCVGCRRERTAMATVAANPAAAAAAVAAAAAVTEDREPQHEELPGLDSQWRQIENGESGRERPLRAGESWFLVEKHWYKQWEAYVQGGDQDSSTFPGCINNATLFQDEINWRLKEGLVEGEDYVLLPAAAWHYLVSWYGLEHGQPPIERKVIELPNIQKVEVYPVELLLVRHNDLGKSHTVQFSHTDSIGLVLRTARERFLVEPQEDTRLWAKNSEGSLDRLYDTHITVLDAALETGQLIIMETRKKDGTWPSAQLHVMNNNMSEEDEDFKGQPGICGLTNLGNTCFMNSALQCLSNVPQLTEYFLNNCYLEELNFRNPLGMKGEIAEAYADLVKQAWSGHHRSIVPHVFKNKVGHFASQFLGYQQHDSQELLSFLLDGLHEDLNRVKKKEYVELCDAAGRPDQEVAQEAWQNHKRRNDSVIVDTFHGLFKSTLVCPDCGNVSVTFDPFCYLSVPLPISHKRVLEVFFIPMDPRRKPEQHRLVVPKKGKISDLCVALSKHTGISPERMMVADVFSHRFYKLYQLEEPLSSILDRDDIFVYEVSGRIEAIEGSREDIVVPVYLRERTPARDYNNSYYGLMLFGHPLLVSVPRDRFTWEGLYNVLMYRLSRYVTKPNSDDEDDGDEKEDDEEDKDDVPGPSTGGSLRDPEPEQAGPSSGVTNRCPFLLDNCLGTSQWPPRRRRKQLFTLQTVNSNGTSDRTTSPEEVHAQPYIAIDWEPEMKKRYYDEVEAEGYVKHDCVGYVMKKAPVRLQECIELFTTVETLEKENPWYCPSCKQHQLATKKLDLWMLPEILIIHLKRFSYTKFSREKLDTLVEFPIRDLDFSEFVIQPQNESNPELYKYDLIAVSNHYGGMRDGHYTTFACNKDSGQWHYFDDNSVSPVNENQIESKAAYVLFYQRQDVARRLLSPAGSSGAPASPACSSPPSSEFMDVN
Outline: as §1

UniProt Q5T2D3 = molecular target: T1, UniProt Q5T2D3
T1 sequence (whole entry): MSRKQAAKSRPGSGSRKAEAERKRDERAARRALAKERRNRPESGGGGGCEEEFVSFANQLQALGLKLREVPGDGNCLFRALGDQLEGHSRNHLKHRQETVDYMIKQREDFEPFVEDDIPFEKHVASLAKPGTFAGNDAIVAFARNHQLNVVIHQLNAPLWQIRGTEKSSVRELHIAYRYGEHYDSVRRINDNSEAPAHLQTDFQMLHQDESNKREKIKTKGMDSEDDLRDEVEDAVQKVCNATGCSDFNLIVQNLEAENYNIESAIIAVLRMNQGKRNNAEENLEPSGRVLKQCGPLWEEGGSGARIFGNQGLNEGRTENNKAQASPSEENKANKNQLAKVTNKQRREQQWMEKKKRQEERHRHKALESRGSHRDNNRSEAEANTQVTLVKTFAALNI
Outline: as §1

UniProt Q8TE49 = molecular target: T2, UniProt Q8TE49
T2 sequence (whole entry): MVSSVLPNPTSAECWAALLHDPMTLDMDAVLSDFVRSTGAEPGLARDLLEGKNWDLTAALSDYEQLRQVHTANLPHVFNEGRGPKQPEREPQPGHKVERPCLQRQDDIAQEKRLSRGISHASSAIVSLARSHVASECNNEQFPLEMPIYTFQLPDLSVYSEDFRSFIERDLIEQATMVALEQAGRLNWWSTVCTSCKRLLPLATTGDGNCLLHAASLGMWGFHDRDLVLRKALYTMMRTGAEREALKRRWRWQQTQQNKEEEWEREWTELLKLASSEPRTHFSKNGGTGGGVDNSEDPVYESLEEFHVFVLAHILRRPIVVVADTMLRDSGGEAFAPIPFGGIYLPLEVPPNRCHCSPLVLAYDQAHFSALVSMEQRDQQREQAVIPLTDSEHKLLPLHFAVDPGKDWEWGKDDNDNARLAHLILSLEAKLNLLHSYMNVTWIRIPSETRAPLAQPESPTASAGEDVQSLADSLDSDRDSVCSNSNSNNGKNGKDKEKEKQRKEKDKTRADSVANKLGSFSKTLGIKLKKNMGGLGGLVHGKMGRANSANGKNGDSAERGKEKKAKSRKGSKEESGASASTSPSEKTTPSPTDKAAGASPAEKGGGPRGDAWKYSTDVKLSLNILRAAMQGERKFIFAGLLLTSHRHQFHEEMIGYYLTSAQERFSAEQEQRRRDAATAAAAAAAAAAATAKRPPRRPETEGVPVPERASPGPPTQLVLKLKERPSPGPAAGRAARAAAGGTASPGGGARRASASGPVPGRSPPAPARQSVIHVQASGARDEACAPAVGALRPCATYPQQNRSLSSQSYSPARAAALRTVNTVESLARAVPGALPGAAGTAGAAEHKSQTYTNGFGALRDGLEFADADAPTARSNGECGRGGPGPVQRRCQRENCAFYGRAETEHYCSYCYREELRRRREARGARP
Outline: as §1

UniProt Q9P2H5 = molecular target: T3, UniProt Q9P2H5
T3 sequence (whole entry): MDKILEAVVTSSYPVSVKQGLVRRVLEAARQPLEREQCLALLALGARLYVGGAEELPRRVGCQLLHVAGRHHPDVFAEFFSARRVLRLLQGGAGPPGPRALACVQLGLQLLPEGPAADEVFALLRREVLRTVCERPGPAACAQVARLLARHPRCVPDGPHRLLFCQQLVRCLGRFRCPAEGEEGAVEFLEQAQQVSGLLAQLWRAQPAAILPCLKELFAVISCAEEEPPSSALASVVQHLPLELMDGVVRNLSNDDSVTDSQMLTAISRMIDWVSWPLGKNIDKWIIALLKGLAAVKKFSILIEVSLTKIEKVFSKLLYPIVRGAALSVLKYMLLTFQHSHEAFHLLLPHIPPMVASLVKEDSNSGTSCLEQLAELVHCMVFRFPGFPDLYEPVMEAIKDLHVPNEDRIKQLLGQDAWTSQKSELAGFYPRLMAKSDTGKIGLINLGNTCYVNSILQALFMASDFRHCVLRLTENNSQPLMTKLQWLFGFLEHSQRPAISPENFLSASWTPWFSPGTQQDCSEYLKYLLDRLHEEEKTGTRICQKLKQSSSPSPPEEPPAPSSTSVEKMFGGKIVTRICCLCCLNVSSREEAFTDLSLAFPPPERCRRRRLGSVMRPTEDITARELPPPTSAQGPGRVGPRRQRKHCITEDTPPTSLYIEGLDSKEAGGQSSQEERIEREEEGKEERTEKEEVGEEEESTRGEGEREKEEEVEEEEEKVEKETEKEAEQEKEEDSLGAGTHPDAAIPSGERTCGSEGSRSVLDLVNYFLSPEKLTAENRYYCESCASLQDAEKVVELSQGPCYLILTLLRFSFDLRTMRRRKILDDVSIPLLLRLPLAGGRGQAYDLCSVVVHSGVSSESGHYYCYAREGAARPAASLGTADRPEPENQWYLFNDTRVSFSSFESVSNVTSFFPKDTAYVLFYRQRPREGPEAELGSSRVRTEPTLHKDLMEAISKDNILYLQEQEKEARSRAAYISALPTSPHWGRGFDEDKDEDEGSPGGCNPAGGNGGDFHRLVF
Outline: as §1

UniProt Q9UGI0 = molecular target: T4, UniProt Q9UGI0
T4 sequence (whole entry): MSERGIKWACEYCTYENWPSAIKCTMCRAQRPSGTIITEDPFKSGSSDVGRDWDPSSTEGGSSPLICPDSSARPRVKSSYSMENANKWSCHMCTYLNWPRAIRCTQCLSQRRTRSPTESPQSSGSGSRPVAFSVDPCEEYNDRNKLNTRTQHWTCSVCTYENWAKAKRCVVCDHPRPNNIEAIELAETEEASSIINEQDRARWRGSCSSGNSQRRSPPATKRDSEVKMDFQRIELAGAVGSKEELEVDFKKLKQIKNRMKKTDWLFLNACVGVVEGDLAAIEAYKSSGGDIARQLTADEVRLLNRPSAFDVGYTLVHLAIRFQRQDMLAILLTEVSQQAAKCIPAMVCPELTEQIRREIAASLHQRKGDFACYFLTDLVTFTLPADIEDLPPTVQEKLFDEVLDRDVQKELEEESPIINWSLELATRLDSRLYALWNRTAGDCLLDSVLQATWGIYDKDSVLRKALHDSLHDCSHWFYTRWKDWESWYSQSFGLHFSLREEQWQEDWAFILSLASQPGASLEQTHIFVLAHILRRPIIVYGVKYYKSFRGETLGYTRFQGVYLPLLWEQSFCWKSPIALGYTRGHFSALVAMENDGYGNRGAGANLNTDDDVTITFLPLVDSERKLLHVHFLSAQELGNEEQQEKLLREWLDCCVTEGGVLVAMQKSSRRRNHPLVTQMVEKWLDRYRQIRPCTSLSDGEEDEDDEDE
Outline: as §1

YOD1 = molecular target: T5, YOD1 (UniProt Q5VVQ6)
T5 sequence (whole entry): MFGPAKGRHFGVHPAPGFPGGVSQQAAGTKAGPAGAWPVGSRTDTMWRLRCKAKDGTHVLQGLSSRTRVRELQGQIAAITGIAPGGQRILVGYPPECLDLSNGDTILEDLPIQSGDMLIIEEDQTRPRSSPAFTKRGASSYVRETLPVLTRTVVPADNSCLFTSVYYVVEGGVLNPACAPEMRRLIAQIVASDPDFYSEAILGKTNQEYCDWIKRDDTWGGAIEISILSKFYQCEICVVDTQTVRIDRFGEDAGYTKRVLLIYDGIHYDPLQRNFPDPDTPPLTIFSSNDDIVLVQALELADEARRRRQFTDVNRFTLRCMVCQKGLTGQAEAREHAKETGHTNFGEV
Outline: as §1

Measured: log2 ratio of Biotin-Ahx-Ub-VS probe labelling

Cc1ccc(N(CCC#N)C(=O)CCl)cc1C
active: UniProt Q8TE49 -2.2 | UniProt Q9UGI0 -1.49
inactive: UniProt O00507 -0.369 | UniProt P51784 -0.0613 | UniProt Q5T2D3 -0.0739 | UniProt Q9P2H5 -0.14 | YOD1 0.0402

Cc1cccc(NC(=O)[C@@H]2CCCN2C(=O)CCl)n1
inactive: UniProt O00507 -0.299 | UniProt P51784 -0.00908 | UniProt Q5T2D3 -0.366 | UniProt Q8TE49 -0.721 | UniProt Q9P2H5 -0.312 | UniProt Q9UGI0 -0.3 | YOD1 -0.432

Cc1cccc(N2CCC(NC(=O)CCl)C2=O)c1 (configuration not stated)
inactive: UniProt O00507 0.294 | UniProt P51784 -0.28 | UniProt Q5T2D3 -0.334 | UniProt Q8TE49 -0.961 | UniProt Q9P2H5 -0.395 | UniProt Q9UGI0 -0.883 | YOD1 -0.459

O=C(CCl)N1CCC(C(O)c2ccc(F)cc2)CC1 (configuration not stated)
inactive: UniProt O00507 -0.0622 | UniProt P51784 0.5 | UniProt Q5T2D3 -0.0566 | UniProt Q8TE49 -0.301 | UniProt Q9P2H5 0.167 | UniProt Q9UGI0 -0.181 | YOD1 -0.00174

CC(c1ccccc1)N(C)C(=O)CCl (configuration not stated)
inactive: UniProt O00507 -0.143 | UniProt P51784 -0.169 | UniProt Q5T2D3 -0.0617 | UniProt Q8TE49 -0.555 | UniProt Q9P2H5 -0.0284 | UniProt Q9UGI0 -0.295 | YOD1 0.101

O=C(CCl)Nc1cccc(NC(=O)c2ccccc2)c1
inactive: UniProt O00507 0.236 | UniProt P51784 0.295 | UniProt Q5T2D3 0.263 | UniProt Q8TE49 -0.0536 | UniProt Q9P2H5 -0.23 | UniProt Q9UGI0 0.0168 | YOD1 0.288
